Sampled rows, rich in hits. Any-hit rate of the full collection: about 4.1%.
DAX1 inh-1 = NR0B1 (DAX1) inhibition. P51843. HEK293 Gal4-DAX1 luciferase reporter, luminescence. inhibition, % at 6.75 µM. 340,000 tested, 0.99% active;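 active = inhibition above the mean over all tested compounds plus 3 SD, cut at about 4.2% in these data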;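 also: 0% = DAX1-transfected cells with DMSO and 100% = empty-vector control cells with DMSO; inhibition shows as a rise in luminescence from relieved DAX1 repression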
Target sequence (P51843 207-470 limits assumed): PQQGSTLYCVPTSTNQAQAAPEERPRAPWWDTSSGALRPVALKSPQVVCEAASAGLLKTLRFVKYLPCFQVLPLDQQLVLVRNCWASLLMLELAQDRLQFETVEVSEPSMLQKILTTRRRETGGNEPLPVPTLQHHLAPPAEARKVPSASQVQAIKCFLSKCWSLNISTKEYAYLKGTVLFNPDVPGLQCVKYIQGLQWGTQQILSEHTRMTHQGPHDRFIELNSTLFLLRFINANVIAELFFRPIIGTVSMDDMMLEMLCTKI
DAX1 inh-2 = blocks DAX1 repression of SF-1 activated StAR promoter | HEK293T StAR-luciferase reporter, SF-1/DAX-1 repression relief | AID 652010 | inhibition, % at 6.8 µM | 370,000 tested, 1.1% active;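 active = inhibition above the mean over all tested compounds plus 3 SD, cut at about 3.6% in these data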;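 also: 0% = DAX-1 cells with DMSO and 100% = cells lacking DAX-1 with DMSO; higher inhibition means more luminescence from relief of DAX-1 repression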
hcDAF-12 act = activates DAF-12 receptor from parasite H. contortus; HEK293 hcDAF-12 lit1-tk-luc reporter, luminescence; 0% DMSO, 100% Δ7-dafachronic acid; activation, % at 6.8 µM; 370,000 tested, 1.4% active;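 active = activation above the mean of all tested compounds plus 3 SD, cut at about 5.5% in these data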;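 also: 100% = response to 3 µM Δ7-dafachronic acid high control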
ssDAF-12 act = activates DAF-12 receptor from parasite S. stercoralis; HEK293 ssDAF-12/GRIP1 lit1-tk-luc reporter, luminescence; % of 3 µM dafachronic acid response; activation, % at 6.8 µM; 370,000 tested, 1% active; AID 652126;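 active = activation above the mean over all tested compounds plus 3 SD, cut at about 0.9% in these data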;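 also: 0% = DMSO-only wells and 100% = 3 µM delta7-dafachronic acid wells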
hgDAF-12 ag = hgDAF-12 agonism, primary luciferase screen; HEK293 GAL4-hgDAF12 UAS-luciferase reporter, agonist luminescence; normalized to butyrate control; AID 687014; activation, % at 6.8 µM; 370,000 tested, 1.8% active;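 active = activation above a cutoff set at the mean of all screened compounds plus 3 SD, cut at about 10% in these data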;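 also: 0% = DMSO wells and 100% = sodium butyrate wells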
Starred values were filed as active, the others as inactive; . = not tested or not shown.

SMILES	DAX1 inh-1	DAX1 inh-2	hcDAF-12 act	ssDAF-12 act	hgDAF-12 ag
Nc1[nH]c(C(=O)c2ccc(Br)cc2)c(-c2ccc(Br)cc2)c1C(=O)N1CCCCC1	.	.	-2	-1	2
COc1ccc(S[C@]2(C(=O)N3CCOCC3)CC(=O)N(P(=O)(OC)OC)[C@@H]2c2ccc(OC)cc2)cc1	.	-2	-2	-1	-2
CN(c1cccnc1)c1ccc(NC(=O)CCc2c[nH]c3ccccc23)cc1Br	.	-1	1	0	0
CC(=O)n1cc(/C=N/NC(N)=S)c2ccccc21	2	0	0	-2	-2
COCCCNC(=O)C(=O)Nc1ccc2c(c1)N(S(=O)(=O)c1cccs1)CCC2	0	4.2*	-1	0	-4
C=CCn1c(N)cc(=O)nc1SCC(=O)Nc1ccc(C(=O)OCC)cc1	5.8*	0	-1	0	2
COc1ccc(-c2nc(-c3ccc(Br)cc3)no2)c(OC)c1	4	3	4	1.0*	12*
CSc1nnc(-c2ccc([N+](=O)[O-])cc2)o1	2	0	-1	-1	3
Cc1cc2c([nH]c3ccccc32)c(C)n1	4	0	-1	0	3
O=C(NCCc1c[nH]c2ccccc12)OC1CC2CC1[C@H]1CCCCN1C2=O (some centres undefined)	.	-1	0	-1	-2
O=C(NCc1ccc(F)cc1)c1ccncc1	4.4*	0	-1	-1	3
O=C(NCC1CCCO1)c1ccc[nH]1 (centres undefined)	1	0	0	-1	-1
O=C(O)c1ccccc1C(=O)Nc1ccc(Oc2cccc(C(F)(F)F)c2)nc1	1	0	6.2*	0	-2
Cc1ccc(C(=O)NC(=S)NCC2CCCO2)cc1Br (centres undefined)	2	1	5.7*	0	10
O=C1CSc2ccc(C(=O)N3CCCC(C(=O)N4CCCC4)C3)cc2N1 (centres undefined)	.	0	-1	-1	1
COc1ccc(CSc2nnc3[nH]c(=O)cc(N)n23)cc1	-1	0	3	3.7*	1
COc1ccc(C(=O)Nc2cc3c(cc2Cl)OCCCO3)cc1	3	2	3	0	10
O=C(N[C@H](C(=O)N1CCC[C@H]1C(=O)NCCc1ccccc1Cl)c1ccccc1)C1CC1	.	-1	-1	0	-2
COC(=O)C1=C(C)N(Cc2ccccc2C(F)(F)F)C(=NCc2ccc(OC)cc2)NC1c1cccc(Cl)c1 (centres undefined)	.	1	-1	0	-1
CC(=O)NCCC(=O)Nc1sc2c(c1-c1nc3ccccc3[nH]1)CCCC2	0	-1	0	-1	1
COc1cccc(NC(=O)c2sc3nc(N4CCOCC4)c4c(c3c2N)CCCC4)c1	0	1	2	-1	7
c1ccc(Nc2nc(-c3ccncc3)cs2)cc1	0	1	3	-1	11*
O=C1C[C@H](C(=O)Nc2ccc(Cl)cc2)[C@@H](c2ccccc2)O1	.	0	0	0	0
Cc1ccc(NC(=O)N2CCCc3ccccc32)cc1	1	3	2	-1	3
Cn1ccnc1SCc1cn2cc(Br)ccc2n1	0	1	3	1.2*	8
SMILES	DAX1 inh-1	DAX1 inh-2	hcDAF-12 act	ssDAF-12 act	hgDAF-12 ag
COc1ccc2c(c1)CCC/C2=N/OC(=O)c1ccccc1OC	-1	0	-1	-1	3
COC(=O)N1C[C@H](O)[C@H](O)C[C@@H]1c1ccccc1Br	.	-1	3	0	-1
CC1(C)CC2CC(C)(CN2C(=O)COC(=O)c2n[nH]c(=O)c3ccccc23)C1 (centres undefined)	4.4*	0	-1	-1	1
Fc1ccc(NC(=S)N2CCOCC2)c(F)c1	-1	-1	-1	-1	-2
O=C(Nc1nc2c(F)cc(F)cc2s1)C1CCN(C(=O)c2ccc(F)cc2)CC1	2	4.0*	5	0	10
Nc1nnc(-c2ccc(Cl)c(Cl)c2)s1	5.8*	0	3	-1	1
Cc1cccc(OCC(=O)N2CCC(c3ccccc3)C2)c1 (centres undefined)	1	1	3	-1	10*
Cc1ccc(CNC(=O)c2cccc(OCc3c(C)noc3C)c2)cc1	6.8*	-1	-2	-1	2
C[C@@H]1COc2cccc(NCCO)c2S(=O)(=O)N1	.	1	0	-1	0
Cc1oncc1C(=O)Nc1ccc(C(F)(F)F)cc1	-1	4.3*	0	-1	10
C/C(CC(=O)Nc1ccc2c(c1)OCCO2)=N\NC(=O)c1cccc(O)c1	6.4*	1	1	-1	5
Cc1ccc(NC(=O)c2ccc3nccnc3c2)c(C)c1	-1	1	2	0	12*
Cc1ccc(-c2cc(-c3nnc4sc(Cc5cccs5)nn34)[nH]n2)cc1	.	-1	-3	-2	0
COc1ccc(OC(=O)c2cnn(-c3ccccc3)c2C)cc1	2	2	3	0	13*
COc1ccc(/C=C(\C#N)C(=O)Nc2ccccn2)cc1	-1	0	0	-1	0
CCN(CC)S(=O)(=O)c1ccc(NN)nc1	0	0	-2	1.4*	-2
O=C(c1ccccc1)c1coc2ccc(O)c(Cl)c12	3	1	2	0	5
CCOc1cnc(-c2ccccc2F)o1	2	0	1	-1	-2
FC(F)Oc1ccccc1/C=N/n1cnc2ccccc21	0	0	3	-1	11*
CC1CCCCC12NC(=O)N(CC(=O)N1CCc3ccccc31)C2=O (centres undefined)	0	-1	5.8*	1	2
CN(C)c1ccc(CNC(=O)/C=C/[C@H]2O[C@@H](n3ccc(=O)[nH]c3=O)[C@H](O)[C@@H]2O)cc1	.	-1	0	-1	1
CCOc1ccc(NS(=O)(=O)c2cc(NC(=O)CCC(=O)c3cccs3)ccc2Cl)cc1	5.8*	0	-4	-2	-3
CC(C)NC(=O)c1cc2c(-c3ccc(Cl)cc3)nn(C)c2s1	4.4*	0	3	0	2
CNc1cc(-c2ccc(C(=O)OC)cc2)ncn1	.	2	1	0	5
O=C(NCCOc1ccccc1)c1ccccc1Cl	2	3	4	0	12*
